Measurements reported in the supplement of paper PMC11732987, “Enantioselective OTUD7B fragment discovery through chemoproteomics screening and high-throughput optimisation” (Communications Chemistry, 2025).

Experiments:
Assay in all cases: log2 ratio of Biotin-Ahx-Ub-VS probe labelling (fragment/DMSO); higher = less target engagement (more negative = stronger competition), active = hit call of the paper (q ≤ 0.05, log2 ratio ≤ -1)
Conditions in all cases: compound concentration: 200 uM; treatment time: 3 h
USP34 = USP34 (UniProt Q70CQ2)
Chain of USP34 (Q70CQ2 whole entry, the tested form may be a part): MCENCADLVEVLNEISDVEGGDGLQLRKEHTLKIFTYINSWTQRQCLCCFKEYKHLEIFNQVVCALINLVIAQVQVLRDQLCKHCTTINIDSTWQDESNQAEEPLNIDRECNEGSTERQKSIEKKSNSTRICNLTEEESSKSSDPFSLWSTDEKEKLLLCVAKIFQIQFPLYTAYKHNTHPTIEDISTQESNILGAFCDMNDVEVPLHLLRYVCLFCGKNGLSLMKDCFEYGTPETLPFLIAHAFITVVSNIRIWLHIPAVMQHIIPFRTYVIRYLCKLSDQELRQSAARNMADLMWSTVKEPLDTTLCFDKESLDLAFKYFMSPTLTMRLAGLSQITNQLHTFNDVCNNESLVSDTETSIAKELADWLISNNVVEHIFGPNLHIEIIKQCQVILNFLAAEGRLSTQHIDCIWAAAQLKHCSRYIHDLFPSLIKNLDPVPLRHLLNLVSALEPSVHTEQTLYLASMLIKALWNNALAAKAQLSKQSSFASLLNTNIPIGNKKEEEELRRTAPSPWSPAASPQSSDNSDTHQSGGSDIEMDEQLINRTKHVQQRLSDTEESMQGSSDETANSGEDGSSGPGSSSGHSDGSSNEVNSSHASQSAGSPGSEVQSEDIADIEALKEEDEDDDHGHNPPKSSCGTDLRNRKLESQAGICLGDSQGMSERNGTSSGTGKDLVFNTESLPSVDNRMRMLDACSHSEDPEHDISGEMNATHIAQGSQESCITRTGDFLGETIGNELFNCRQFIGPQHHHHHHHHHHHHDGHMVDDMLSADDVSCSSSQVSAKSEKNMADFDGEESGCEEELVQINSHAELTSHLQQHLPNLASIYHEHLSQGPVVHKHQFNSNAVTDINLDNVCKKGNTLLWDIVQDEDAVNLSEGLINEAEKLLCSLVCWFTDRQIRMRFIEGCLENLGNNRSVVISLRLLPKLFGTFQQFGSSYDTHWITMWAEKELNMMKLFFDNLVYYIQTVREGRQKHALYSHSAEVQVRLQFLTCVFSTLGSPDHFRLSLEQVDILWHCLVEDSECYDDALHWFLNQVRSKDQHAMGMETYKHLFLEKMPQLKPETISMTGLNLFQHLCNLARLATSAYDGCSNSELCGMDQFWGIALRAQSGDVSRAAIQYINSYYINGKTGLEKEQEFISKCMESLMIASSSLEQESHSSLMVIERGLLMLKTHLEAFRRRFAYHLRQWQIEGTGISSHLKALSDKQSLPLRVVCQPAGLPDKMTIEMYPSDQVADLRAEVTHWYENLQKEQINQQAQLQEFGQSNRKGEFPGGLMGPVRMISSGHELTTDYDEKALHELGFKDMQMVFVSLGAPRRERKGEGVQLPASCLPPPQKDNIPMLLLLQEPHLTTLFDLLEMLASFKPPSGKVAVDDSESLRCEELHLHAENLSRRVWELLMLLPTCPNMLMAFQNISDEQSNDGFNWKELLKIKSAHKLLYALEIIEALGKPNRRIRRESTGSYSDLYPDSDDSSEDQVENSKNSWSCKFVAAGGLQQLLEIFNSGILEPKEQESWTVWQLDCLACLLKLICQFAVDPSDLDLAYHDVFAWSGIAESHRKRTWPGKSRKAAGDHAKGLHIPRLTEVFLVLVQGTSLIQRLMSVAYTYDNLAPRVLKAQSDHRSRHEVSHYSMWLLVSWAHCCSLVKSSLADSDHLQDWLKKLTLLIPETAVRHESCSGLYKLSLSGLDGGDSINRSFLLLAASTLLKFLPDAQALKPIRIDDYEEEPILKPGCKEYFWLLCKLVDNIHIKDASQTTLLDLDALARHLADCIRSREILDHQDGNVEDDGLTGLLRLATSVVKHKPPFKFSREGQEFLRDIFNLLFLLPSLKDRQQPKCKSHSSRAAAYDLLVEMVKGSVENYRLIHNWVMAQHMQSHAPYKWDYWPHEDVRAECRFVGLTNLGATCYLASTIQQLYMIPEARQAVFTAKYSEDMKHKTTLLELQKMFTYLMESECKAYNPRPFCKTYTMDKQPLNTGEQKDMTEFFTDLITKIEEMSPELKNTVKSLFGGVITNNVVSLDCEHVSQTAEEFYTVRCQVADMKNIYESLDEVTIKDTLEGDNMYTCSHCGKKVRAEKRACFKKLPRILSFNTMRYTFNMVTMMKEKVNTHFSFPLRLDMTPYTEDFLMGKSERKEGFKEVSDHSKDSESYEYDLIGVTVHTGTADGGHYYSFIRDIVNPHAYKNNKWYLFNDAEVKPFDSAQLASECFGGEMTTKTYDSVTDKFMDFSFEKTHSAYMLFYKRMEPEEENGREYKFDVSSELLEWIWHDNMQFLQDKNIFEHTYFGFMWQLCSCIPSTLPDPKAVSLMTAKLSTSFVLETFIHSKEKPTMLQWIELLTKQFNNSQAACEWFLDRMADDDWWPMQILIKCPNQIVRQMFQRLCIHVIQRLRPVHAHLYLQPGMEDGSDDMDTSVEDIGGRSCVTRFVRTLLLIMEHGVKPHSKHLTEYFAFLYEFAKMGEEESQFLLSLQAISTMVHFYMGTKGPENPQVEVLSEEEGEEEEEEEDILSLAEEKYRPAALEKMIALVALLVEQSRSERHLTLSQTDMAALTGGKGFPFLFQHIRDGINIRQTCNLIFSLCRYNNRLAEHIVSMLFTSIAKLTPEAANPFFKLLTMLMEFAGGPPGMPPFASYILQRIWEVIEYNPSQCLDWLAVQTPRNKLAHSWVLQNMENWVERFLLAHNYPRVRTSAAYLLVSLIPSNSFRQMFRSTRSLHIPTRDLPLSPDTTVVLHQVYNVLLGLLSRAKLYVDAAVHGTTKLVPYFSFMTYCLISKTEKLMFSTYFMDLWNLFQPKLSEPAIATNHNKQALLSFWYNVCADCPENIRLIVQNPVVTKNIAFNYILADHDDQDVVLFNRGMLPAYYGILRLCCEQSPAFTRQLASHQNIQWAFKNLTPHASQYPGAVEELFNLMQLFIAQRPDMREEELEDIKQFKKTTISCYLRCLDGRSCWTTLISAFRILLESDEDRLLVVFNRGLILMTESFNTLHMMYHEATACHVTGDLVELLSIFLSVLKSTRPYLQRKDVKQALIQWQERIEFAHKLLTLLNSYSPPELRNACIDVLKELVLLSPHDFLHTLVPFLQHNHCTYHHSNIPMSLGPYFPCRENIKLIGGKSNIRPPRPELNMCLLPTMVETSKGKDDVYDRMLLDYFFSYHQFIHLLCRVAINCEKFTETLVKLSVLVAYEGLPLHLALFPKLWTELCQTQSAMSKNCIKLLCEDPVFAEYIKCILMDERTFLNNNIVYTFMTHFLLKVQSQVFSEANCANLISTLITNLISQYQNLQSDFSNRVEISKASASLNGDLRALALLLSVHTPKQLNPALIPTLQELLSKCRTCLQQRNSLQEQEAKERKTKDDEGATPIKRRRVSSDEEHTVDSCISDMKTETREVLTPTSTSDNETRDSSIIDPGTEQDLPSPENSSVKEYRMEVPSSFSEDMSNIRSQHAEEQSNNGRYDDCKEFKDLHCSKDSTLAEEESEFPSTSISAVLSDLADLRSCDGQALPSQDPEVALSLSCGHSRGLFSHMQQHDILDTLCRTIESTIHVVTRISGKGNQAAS
Procedure, shortened: (§1)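 Average log2 ratios of fragment over vehicle were obtained by unpaired t-test from global-median-normalised Spectronaut label-free quantities. Proteins with ≥2 unique peptides were included. HEK293T lysate (495 µg per sample) was treated in triplicate with fragment at 200 µM or vehicle for 3 h, then with Biotin-Ahx-Ub-VS at 0.5 µM final for 1 h, and labelled DUBs were NeutrAvidin-enriched and run by diaPASEF LC-MS/MS.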

USP36 = target: T1, USP36 (UniProt Q9P275)
T1 sequence (whole entry): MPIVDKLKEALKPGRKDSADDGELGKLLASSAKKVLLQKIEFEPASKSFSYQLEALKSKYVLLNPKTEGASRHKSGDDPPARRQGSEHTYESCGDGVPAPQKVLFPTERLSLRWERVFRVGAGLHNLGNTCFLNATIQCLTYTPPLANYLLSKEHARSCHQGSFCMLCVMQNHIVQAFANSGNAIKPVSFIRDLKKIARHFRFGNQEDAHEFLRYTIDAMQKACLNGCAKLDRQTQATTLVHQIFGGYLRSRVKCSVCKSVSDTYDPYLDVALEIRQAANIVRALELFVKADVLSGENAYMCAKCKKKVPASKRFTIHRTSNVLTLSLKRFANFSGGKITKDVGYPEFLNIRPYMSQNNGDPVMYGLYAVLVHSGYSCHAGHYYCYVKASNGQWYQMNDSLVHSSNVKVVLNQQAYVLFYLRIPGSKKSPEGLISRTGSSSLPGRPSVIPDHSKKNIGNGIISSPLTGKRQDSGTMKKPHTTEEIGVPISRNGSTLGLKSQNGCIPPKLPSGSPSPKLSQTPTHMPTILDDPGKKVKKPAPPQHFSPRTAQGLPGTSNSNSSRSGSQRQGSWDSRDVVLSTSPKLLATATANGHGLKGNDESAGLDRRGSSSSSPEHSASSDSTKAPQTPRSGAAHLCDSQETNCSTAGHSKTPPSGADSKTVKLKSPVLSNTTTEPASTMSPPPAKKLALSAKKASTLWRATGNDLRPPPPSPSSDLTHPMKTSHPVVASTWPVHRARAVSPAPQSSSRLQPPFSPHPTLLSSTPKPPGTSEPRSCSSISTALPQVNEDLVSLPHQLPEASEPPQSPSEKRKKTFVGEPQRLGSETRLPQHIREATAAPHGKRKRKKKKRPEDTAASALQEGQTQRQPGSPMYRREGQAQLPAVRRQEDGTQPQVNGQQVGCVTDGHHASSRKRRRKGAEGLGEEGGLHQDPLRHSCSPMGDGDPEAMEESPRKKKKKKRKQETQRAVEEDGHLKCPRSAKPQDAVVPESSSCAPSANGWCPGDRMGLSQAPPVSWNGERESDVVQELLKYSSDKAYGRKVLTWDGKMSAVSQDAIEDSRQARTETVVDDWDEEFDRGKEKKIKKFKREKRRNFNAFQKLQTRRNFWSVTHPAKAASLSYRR
Procedure, shortened: as §1

USP38 = target: T2, USP38 (UniProt Q8NB14)
T2 sequence (whole entry): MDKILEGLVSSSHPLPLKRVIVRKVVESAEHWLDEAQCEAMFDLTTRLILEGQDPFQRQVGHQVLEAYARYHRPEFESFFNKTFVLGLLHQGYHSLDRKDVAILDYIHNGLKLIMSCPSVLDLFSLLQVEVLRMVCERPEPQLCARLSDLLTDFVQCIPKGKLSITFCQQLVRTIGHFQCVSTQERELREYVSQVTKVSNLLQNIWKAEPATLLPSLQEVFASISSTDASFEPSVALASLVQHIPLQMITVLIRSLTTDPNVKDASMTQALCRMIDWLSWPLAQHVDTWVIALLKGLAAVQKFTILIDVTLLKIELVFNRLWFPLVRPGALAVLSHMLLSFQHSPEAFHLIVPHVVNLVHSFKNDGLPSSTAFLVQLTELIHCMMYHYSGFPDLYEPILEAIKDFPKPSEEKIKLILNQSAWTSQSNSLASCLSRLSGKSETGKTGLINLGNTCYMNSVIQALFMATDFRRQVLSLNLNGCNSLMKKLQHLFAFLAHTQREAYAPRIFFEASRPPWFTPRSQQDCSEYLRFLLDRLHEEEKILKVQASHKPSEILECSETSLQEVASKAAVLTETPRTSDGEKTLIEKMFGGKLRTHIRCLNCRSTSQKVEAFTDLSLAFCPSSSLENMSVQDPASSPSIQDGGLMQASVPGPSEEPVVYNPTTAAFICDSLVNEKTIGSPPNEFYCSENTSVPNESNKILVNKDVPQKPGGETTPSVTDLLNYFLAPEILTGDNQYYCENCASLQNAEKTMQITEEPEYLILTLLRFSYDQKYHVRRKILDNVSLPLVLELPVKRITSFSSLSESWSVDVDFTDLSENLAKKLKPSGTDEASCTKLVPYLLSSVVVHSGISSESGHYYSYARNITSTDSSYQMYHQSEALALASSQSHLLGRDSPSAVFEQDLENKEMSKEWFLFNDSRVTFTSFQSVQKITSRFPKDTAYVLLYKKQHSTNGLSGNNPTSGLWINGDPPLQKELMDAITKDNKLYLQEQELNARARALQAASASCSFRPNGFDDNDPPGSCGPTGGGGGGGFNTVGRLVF
Procedure, shortened: as §1

USP39 = target: T3, USP39 (UniProt Q53GS9)
T3 sequence (whole entry): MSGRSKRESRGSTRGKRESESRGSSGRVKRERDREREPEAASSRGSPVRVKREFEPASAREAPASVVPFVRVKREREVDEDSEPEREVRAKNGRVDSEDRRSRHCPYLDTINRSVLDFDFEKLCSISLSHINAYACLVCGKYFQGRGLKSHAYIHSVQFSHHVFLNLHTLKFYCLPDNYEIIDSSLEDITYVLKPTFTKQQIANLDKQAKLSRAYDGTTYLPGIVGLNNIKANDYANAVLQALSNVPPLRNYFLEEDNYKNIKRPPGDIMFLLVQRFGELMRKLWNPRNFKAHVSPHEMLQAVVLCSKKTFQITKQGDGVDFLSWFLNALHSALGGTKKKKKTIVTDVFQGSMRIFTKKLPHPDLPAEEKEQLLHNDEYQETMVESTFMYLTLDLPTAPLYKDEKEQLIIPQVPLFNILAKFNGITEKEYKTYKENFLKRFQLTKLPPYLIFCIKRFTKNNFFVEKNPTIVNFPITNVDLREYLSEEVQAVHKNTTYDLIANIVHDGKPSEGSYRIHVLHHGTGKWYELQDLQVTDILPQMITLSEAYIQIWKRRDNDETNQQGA
Procedure, shortened: as §1

USP4 = target: T4, USP4 (UniProt Q13107)
T4 sequence (whole entry): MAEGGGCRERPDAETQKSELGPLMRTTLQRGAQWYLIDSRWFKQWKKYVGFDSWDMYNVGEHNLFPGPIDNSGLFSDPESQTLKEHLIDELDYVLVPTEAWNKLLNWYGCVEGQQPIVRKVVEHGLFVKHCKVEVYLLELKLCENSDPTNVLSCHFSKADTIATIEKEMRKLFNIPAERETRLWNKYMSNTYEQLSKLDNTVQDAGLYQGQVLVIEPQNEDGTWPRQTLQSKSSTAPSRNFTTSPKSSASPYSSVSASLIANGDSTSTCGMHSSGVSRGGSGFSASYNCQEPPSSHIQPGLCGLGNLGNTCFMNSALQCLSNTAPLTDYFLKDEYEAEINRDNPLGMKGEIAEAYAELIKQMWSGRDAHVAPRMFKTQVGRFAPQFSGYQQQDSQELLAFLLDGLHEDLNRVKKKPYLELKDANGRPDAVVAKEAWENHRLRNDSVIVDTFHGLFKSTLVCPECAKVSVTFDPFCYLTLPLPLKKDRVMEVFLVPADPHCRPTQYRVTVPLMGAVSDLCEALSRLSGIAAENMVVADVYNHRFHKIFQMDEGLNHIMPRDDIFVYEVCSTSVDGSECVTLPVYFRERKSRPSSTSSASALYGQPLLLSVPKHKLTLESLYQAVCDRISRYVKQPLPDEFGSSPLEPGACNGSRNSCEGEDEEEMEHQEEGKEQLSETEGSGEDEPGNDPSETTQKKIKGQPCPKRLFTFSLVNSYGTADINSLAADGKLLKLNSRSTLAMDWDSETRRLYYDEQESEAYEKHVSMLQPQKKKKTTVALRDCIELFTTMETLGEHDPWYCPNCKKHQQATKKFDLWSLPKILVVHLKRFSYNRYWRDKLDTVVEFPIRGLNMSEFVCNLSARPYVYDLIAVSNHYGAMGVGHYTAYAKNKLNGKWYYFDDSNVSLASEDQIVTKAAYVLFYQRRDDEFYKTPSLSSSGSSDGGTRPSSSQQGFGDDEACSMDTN
Procedure, shortened: as §1

Measured: log2 ratio of Biotin-Ahx-Ub-VS probe labelling

O=C(CCl)NCCc1ccc(F)cc1
inactive: USP34 -0.0755 | USP36 0.207 | USP38 0.0565 | USP39 0.108 | USP4 -0.11
